# KCNQ2 pot: enhances the rat KCNQ2 potassium channel; CHO-K1 KCNQ2, FluxOR thallium flux fluorescence; stronger effect = higher value; B-score at 10 µM; 310,000 compounds, 0.54% hits;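 active means fluorescence ratio B-score at least 3 SD of library B-scores, with initial fluorescence B-score within 3 of them, cut at about 5.3 in these data; same plate scores as AID 2156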;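 further: B-score of peak minus minimum over baseline fluorescence ratio after K+ and Tl+ stimulus; positive B-score means potentiation of KCNQ2 with more thallium influx and brighter signal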
# KCNQ2 inh: blocks the rat KCNQ2 potassium channel. O88943. CHO-K1 KCNQ2, FluxOR thallium flux, 20 min; stronger effect = lower value. B-score at 10 µM. 310,000 compounds, 1.1% hits. AID 2156;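 active means fluorescence ratio B-score at most minus 3 library SDs, with starting brightness B-score within 2 library SDs, cut at about -5.5 in these data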
# Kir21 conf inh: confirmation of mouse Kir2.1 potassium channel inhibitors; shares compounds with KCNQ2 pot; Kir2.1-expressing cells, FluxOR thallium flux fluorescence; stronger effect = lower value; Tl flux remaining, % of negative control (stronger effect = lower value), % at 10 µM; 2,300 compounds, 41% hits;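 active means Primary-screen hit whose thallium flux fell at least 3 control SD below untreated wells in both duplicates, with normal baseline fluorescence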;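 further: 0% = blank wells without stimulus and 100% = stimulated no-compound controls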
# HEK293 Tl flux: alters thallium flux in parental HEK293 cells, Kir2.1 counter-screen; FluxOR signal as % of negative control (100 = no effect), % at 10 µM; 2,300 compounds, 19% hits; shares compounds with KCNQ2 pot; FluxOR thallium flux fluorescence; 0% = unstimulated blank wells; AID 2105;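 active means dye signal at least 3 control SD above or below untreated wells in both duplicates, raw fluorescence within 3, either direction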;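 further: percent is based on the flux ratio of peak minus minimum fluorescence over baseline F0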
# CHO-K1 Tl ctr: alters thallium flux in parental CHO-K1 cells, KCNQ2 counter-screen | shares compounds with KCNQ2 pot | FluxOR thallium flux fluorescence; zero = vehicle mean+3SD, 100% = vehicle-minus-blank window | activity increase over 3SD of controls, % at 10 µM | 1,200 compounds, 43% hits;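 active means signal rise of at least 3 SD above the untreated control mean, in both duplicate wells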;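 further: counter screen of KCNQ2 potentiator hits so any rise reflects channel-independent effects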
# KCNQ1 pot spec: tests whether KCNQ2 potentiators also act on human KCNQ1; shares compounds with KCNQ2 pot; CHO KCNQ1 stable, FluxOR thallium flux fluorescence; beyond 3SD, as % of vehicle-control signal; activation over 3SD threshold, % at 10 µM; 1,200 compounds, 28% hits; AID 2283;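 active means fluorescence ratio rise of at least 3 SD of vehicle wells above their mean, in both replicate wells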;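 further: 0% = vehicle mean plus 3 SD and 100% = vehicle minus unstimulated blank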
# KCNQ2 pot conf: confirmation of rat KCNQ2 potassium channel potentiators; shares compounds with KCNQ2 pot; CHO-KCNQ2 cells, FluxOR thallium flux fluorescence; potentiation, less the hit threshold, % at 10 µM; 1,200 compounds, 68% hits; AID 2287;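 active means fluorescence ratio rising 3 SD or more over the vehicle control mean in both replicates, plus primary screen hit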;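 further: peak minus minimum thallium fluorescence divided by baseline after K/Tl stimulus; 0% = vehicle mean plus 3 SD and 100% = vehicle minus unstimulated blank difference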
# Kir21 spec: mouse Kir2.1 off-target activity of KCNQ2 potentiators; 1,200 compounds, 2% hits; activity over 3SD threshold, % at 10 µM; shares compounds with KCNQ2 pot; AID 2345; HEK293 Kir2.1, FluxOR thallium flux fluorescence;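 active means fluorescence ratio rise of at least 3 SD above the vehicle-control mean, seen in both replicates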;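 further: 0% = vehicle mean plus 3 SD and 100% = vehicle minus no-stimulus blank window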
# KCNQ2 W236L pot: rat KCNQ2 W236L mutant potentiation by KCNQ2 potentiators. shares compounds with KCNQ2 pot. CHO KCNQ2-W236L, automated patch clamp current. current increase over 3SD of negative controls (%), stronger effect = higher value, % at 25 µM. 940 compounds, 10% hits. AID 2558;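 active means current increase at least 3 SD of the untreated controls above them in both duplicate recordings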
# Target sequence (O88943 whole entry W236L, looked up): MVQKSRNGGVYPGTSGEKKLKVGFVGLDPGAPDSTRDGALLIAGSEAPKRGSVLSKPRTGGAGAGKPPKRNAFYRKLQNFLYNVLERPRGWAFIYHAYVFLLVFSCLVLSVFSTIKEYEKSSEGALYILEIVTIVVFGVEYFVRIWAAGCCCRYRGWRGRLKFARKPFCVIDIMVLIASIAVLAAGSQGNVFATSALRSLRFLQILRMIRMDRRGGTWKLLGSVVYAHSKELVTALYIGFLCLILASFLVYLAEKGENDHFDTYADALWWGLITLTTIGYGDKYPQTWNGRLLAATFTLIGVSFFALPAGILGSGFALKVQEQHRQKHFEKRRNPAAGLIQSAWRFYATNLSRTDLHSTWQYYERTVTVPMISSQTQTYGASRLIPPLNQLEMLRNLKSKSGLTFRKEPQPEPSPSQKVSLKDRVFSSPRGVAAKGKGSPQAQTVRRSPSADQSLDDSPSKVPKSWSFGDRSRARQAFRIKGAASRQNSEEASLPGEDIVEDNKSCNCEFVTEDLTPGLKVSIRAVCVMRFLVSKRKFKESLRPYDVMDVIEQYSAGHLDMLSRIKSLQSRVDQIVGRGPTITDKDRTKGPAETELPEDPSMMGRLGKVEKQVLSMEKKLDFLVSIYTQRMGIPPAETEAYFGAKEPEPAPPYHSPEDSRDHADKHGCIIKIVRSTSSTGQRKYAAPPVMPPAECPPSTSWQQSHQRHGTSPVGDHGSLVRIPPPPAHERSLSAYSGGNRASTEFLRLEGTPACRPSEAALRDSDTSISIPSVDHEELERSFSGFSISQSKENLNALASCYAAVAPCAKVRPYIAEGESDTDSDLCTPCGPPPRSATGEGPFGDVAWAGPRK
# Starred values were filed as active, the others as inactive; i = inactive; . = not tested or not shown. Only some compounds are listed: those with a hit (about 1.6% of all), similar ones and a draw of the others.
SMILES,KCNQ2 pot,KCNQ2 inh,Kir21 conf inh,HEK293 Tl flux,others
Cc1nc2ccc(NC(=O)c3ccc([N+](=O)[O-])cc3)cc2[nH]1,.,i,.,.,
CCOC(=O)C1=C[C@]2(CC)CCCN3CCc4c(n1c1ccccc41)[C@@H]32,10*,i,.,.,CHO-K1 Tl ctr=-4;KCNQ1 pot spec=61*;KCNQ2 pot conf=39*;Kir21 spec=-58;KCNQ2 W236L pot=i
CN(C)CC/C=C1\c2ccccc2Sc2ccc(Cl)cc21,0.23,i,26%*,i,
NS(=O)(=O)c1ccc(NCc2ccccc2OCc2ccc(F)cc2)cc1,6.6*,i,i,i,CHO-K1 Tl ctr=38*;KCNQ1 pot spec=-16;KCNQ2 pot conf=2.5*;Kir21 spec=-54;KCNQ2 W236L pot=i
CCCOc1ccc(CCC(=O)N/N=C/c2ccco2)cc1,1.3,i,.,.,
N#CC1=C(N)NC(SCC(=O)c2ccc(Cl)cc2)=C(C#N)C12CCCC2,.,i,.,.,
COc1cccc(CN2CC(C(=O)N(C)C3CCOCC3)CCC2=O)c1 (configuration not stated),1.7,i,.,.,
O=C(NCc1ccc(Cl)cc1)C1CCC(=O)N(C2CCCCCC2)C1 (configuration not stated),.,i,.,.,
COc1cc(-c2cc(C(=O)Nc3ccc(S(N)(=O)=O)cc3)c3ccccc3n2)cc(OC)c1OC,.,i,.,.,
Cn1c(CNC(=O)CNS(=O)(=O)c2ccc(F)cc2F)cc(=O)n(C)c1=O,1.8,i,.,.,
CCC(=O)OCC(=O)Nc1ccc(OC)cc1[N+](=O)[O-],.,i,.,.,
CC(CCc1ccc(O)cc1)NC1c2ccccc2-c2ccccc21 (configuration not stated),2.8,i,33%*,i,
Cc1ccc(OCC(O)Cn2c(=N)n(Cc3ccccc3)c3ccccc32)cc1 (configuration not stated),.,i,38%*,i,
CCCOc1ccc(Oc2ccc(S(=O)(=O)N3CCN(C)CC3)cn2)cc1,.,i,.,.,
O=C(NNC1=C(C(=O)C(F)(F)F)CCC1)c1ccccc1Cl,19*,i,i,i,CHO-K1 Tl ctr=-8;KCNQ1 pot spec=-20;KCNQ2 pot conf=74*;Kir21 spec=-28;KCNQ2 W236L pot=i
COc1ccc2ccccc2c1CNCc1ccc(C)cc1,.,i,22%*,i,
CCOC(=O)c1c(-c2ccccc2)oc2ccc(OC(C)C(=O)O)cc12 (configuration not stated),.,i,.,.,
CCCCCCn1c(C)nc2c(c1=O)c1nc3ccccc3nc1n2/N=C/c1ccco1,.,i,.,.,
Cc1ccc(C(=O)O)cc1N=Cc1cc(Br)cc(Br)c1O,10*,i,i,i,CHO-K1 Tl ctr=-20;KCNQ1 pot spec=-21;KCNQ2 pot conf=31*;Kir21 spec=-21;KCNQ2 W236L pot=i
CC(=O)c1ccc(S(=O)(=O)NC2CC(=O)N(c3ccc(C)c(C)c3)C2)cc1 (configuration not stated),.,i,.,.,
CN(C(=O)c1cccc(COc2ccc(Cl)cc2Cl)c1)c1ccccc1,.,i,i,i,
NC(=O)C1CCN(CC(=O)NC2CCCc3ccccc32)CC1 (configuration not stated),1.5,i,.,.,
Cc1cc(C)n(/N=C/c2cc(Cl)cc(Cl)c2O)c(=O)c1,9.8*,i,i,i,CHO-K1 Tl ctr=-14;KCNQ1 pot spec=39*;KCNQ2 pot conf=-13;Kir21 spec=-41
CC(C)n1c(O)c(N=Nc2ccc(Cl)c(C(=O)O)c2)c2ccccc21,7.5*,i,i,i,CHO-K1 Tl ctr=78*;KCNQ1 pot spec=29*;KCNQ2 pot conf=23*;Kir21 spec=-32;KCNQ2 W236L pot=50%*
Cc1ccc(-c2nn3cnnc3c3ccccc23)cc1,0.1,i,.,.,
SMILES,KCNQ2 pot,KCNQ2 inh,Kir21 conf inh,HEK293 Tl flux,others
O=S1(=O)Cc2cc3ccccc3cc2C1,0.92,i,.,.,
O=C(CC(Cc1ccccc1)C(=O)O)Nc1cccc(C(F)(F)F)c1 (configuration not stated),.,i,.,.,
Cc1ccc(S(=O)(=O)N2CCN(Cc3ccco3)CC2)cc1C,.,i,.,.,
CC(C)c1cc(C(=O)N2CCCC(Nc3ccc(F)cc3)C2)n[nH]1 (configuration not stated),1.3,i,.,.,
O=C(CSc1nc2nn(-c3ccccc3)c(=O)c-2c2n1CCCCC2)NCCCc1ccccc1,.,i,.,.,
COc1ccc(-c2cc(C(=O)Nc3ccc(Cl)cc3Cl)c3ccccc3n2)cc1OC,.,i,.,.,
BrC(=C\c1ccccc1)/C=N/Nc1nc(N2CCOCC2)nc(N2CCOCC2)n1,0.25,i,.,.,
Cc1ccc(C(=O)NCCCc2ccccc2)c(Cl)c1,.,i,.,.,
CCN(C(=O)Cc1c(C(=O)O)n(C)c2ccccc12)c1cccc(C)c1,1.4,i,.,.,
COc1ccc(NC(=O)CC2C(=O)N(Cc3ccccc3)C(=S)N2CCN2CCOCC2)cc1 (configuration not stated),.,i,.,.,
O=C(NCC1CCCO1)C1CC(=O)N(c2cccc(Cl)c2)C1 (configuration not stated),0.61,i,.,.,
CN(Cc1c(C(=O)N(C)Cc2ccccc2)nc2ccccn12)CC1Cc2ccccc2O1 (configuration not stated),.,i,.,.,
CS(=O)(=O)/C(C#N)=C\c1cnc(S(=O)(=O)c2ccccc2)s1,.,i,.,.,
c1ccc(Nc2c3c(nc4ccccc24)CCC3)cc1,1.1,i,.,.,
CN1CCN(CC(=O)N2c3ccccc3C(C)(c3ccccc3)CC2(C)C)CC1 (configuration not stated),.,i,58%*,i,
CN(C)C(=O)c1ccccc1Sc1cc(Cl)ccc1Cl,.,i,47%*,i,
CCCC(=O)OCCNc1cc(Sc2nccn2C)c2nonc2c1[N+](=O)[O-],.,i,70%*,i,
COc1ccc(CN2CCNC(=O)C2CC(=O)N(C)CC2CCOCC2)cc1C (configuration not stated),.,i,.,.,
O=c1cc(-c2ccccc2)c2c(O)cc(O)cc2o1,1.4,i,.,.,
Cc1cc(C(F)F)n2ncc(C(=O)N3CCc4ccccc4C3)c2n1,0.89,i,.,.,
O=C(C/C=N/OCc1c(Cl)cccc1Cl)c1cnc(-c2ccccc2)s1,.,i,.,.,
CCn1nc(C(=O)OCC(=O)c2ccc(F)cc2)c2ccccc2c1=O,1.1,i,.,.,
COc1cccc(CC(=O)Nc2ccc3c(c2)CCC3)c1,6*,i,i,i,CHO-K1 Tl ctr=-14;KCNQ1 pot spec=-18;KCNQ2 pot conf=12*;Kir21 spec=-30;KCNQ2 W236L pot=i
CC(C)NCC1CCc2cc(CO)c([N+](=O)[O-])cc2N1 (configuration not stated),.,i,.,.,
COc1ccc(Sc2ccccc2CN(C)C)cc1OC,0.47,i,.,.,
COc1cc(NC(=O)c2cc(C)nc3ccccc23)cc(OC)c1OC,.,i,.,.,
CCCn1c(NCc2ccc3c(c2)OCO3)nc2ccccc21,.,i,.,.,
O=C1NC(=O)/C(=C\c2ccc(OCc3ccccc3)cc2)S1,8*,i,i,i,CHO-K1 Tl ctr=-9;KCNQ1 pot spec=-32;KCNQ2 pot conf=-13;Kir21 spec=-36
C=CCC1(C(=O)NCCO)CCN(C(=O)OC(C)(C)C)CC1,2.1,i,.,.,
CCOc1ccc(Oc2ccccc2NC(=O)CN2C(=O)NC3(CCCC3)C2=O)cc1,5.9*,i,i,i,CHO-K1 Tl ctr=-7;KCNQ1 pot spec=-18;KCNQ2 pot conf=26*;Kir21 spec=-39;KCNQ2 W236L pot=i

# From PubChem
